In PubChem BioAssay (EPA / NIEHS):
Calls of active or inactive are those of the source. How the source made its calls: active means hit-call score of the fitted dose curve at least 0.9, where 1 is the maximum; inconclusive means response in the unintended direction; inactive means score below 0.9.

Target: Peroxisome proliferator-activated receptor gamma (Homo sapiens) (UniProt P37231)
Assay: OT_PPARg_PPARgSRC1_1440: Odyssey Thera (OT) 24-hour Protein-Complementation Assay for Peroxisome Proliferator-activated Receptor Gamma/ SRC-1 Co-activator (AID 2283388)
How it was run: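 HEK293T cells transiently transfected with PPARg and SRC-1 fused via (Gly4Ser)2 linker to split Venus YFP fragments (IFP1/IFP2) were dosed 24 h; fixed, Draq5-stained, imaged at 488/635 nm; nuclear/cytoplasmic fluorescence ratio scored versus DMSO baseline, gain-of-signal.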

Peroxisome proliferator-activated receptor gamma (Homo sapiens), sequence (P37231 whole entry, looked up): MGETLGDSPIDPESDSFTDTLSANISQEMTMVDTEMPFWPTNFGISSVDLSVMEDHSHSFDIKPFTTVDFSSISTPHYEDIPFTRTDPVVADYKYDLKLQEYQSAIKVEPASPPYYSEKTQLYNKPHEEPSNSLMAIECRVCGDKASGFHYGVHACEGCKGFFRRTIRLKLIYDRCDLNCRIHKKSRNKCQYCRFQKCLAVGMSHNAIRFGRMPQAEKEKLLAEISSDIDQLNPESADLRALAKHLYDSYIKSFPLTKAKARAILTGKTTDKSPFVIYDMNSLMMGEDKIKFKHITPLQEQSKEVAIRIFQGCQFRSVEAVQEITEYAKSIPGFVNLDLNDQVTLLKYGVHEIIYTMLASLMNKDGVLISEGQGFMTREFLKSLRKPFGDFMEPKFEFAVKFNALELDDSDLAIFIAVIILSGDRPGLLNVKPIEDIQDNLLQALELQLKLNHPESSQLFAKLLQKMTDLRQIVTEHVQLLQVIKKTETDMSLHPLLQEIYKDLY

SMILES	outcome
CCCCCCCCC(CO)CCCCCC (stereo not given)	inactive
CCC(C)(O)CCCC(C)C (stereo not given)	inactive
CCCCCCOC(=O)CCCCC(=O)OCCCCCC	inactive
CCCCC(=O)O	inactive
Cc1c(C(=O)c2c[nH]n(C)c2=O)ccc(S(C)(=O)=O)c1C1=NOCC1	inactive
CC(C)(C)C1CCC(=O)CC1	inactive
O=C(O)/C=C/c1ccccc1	inactive
CCOC(=O)c1ccc(C)cc1	inactive
CCCCNS(=O)(=O)c1ccc(C)cc1	inactive
CC1=CCC2CC1C2(C)C (stereo not given)	inactive
CCC1COC(=O)O1 (stereo not given)	inactive
Fc1ccc(Br)cc1	inactive
C[Si]1(C)O[Si](C)(C)O[Si](C)(C)O[Si](C)(C)O[Si](C)(C)O1	inactive
Cc1cc(C)n(CO)n1	inactive
Oc1ccc(-c2ccccc2)c(Cl)c1	inactive
CC(=O)/C=C/C1C(C)=CCCC1(C)C (stereo not given)	inactive
CC(C)c1cc(C(C)C)cc(C(C)C)c1	inactive
CCCCCCOc1ccc(N)cc1	inactive
O=C(O)CC(C(=O)O)S(=O)(=O)O (stereo not given)	inactive
CCc1cccc(C)c1N	inactive
CC(=O)c1ccccc1O	inactive
CCCCCCCOC(=O)c1ccc(O)cc1	inactive
O=C(O)CCC(=O)O	inactive
CCCCC/C=C\C/C=C\CCCCCCCC(=O)O	inactive
CC(CCC(=O)O)(c1ccc(O)cc1)c1ccc(O)cc1	inactive
CCOC(=O)c1ccccc1C	inactive
CCCCC(C=O)CC (stereo not given)	inactive
CCCCCCCCCC[N+](C)(CCCCCCCCCC)CCC[Si](OC)(OC)OC	inactive
CCOC(=O)C1=NOC(c2ccccc2)(c2ccccc2)C1	inactive
CCCCCC[C@@H](O)C/C=C\CCCCCCCC(=O)OCC(O)CO (stereo not given in full)	inactive
